According to ChEMBL document CHEMBL3988442, “University of Dundee, Small-Polar-MMV Screening Library” (2021):
The whole screen tested about 48,000 compounds, of which about 13,000 (27%) showed an effect of 50% or more. The list shows a part of the results.

System: Wolbachia pipientis
Test: Anti-Wolbachia Cell-Based Screen
Assay type: functional
Set-up: scale not given: in the data most compounds retested in dose-response had high values
Conditions: 5 µM

Question: For Cc1cc(N2CCC(NCCOc3ccccc3)CC2)nc(C)n1, which “Percent Effect” value is on record?
Answer: Its value is 2.138%.

Question: How did the “Percent Effect” value turn out when Cn1ccc(-c2cc(C(=O)N3CCC(O)CC3)c3ccccn23)n1 was run?
Answer: The value was 101.1%.

Question: For Cc1cccc(NC(=O)NCCCn2nc3ccccn3c2=O)c1C, which “Percent Effect” value is on record?
Answer: The value was -5.568%.

Question: How did the “Percent Effect” value turn out when O=C(C1CCC1)N1CCCC(c2ccnc(Nc3cnccn3)n2)C1 (stereo not drawn) was run?
Answer: The value was 48.97%.

Question: CS(=O)(=O)c1cccc(C(=O)NCC2Cc3ccccc3O2)c1 (stereo not drawn) was tested. Which “Percent Effect” value did it give?
Answer: Its value is -50.83%.

Question: How did the “Percent Effect” value turn out when NC(=O)N1CCC2(CC1)CN(c1ncccn1)CCO2 was run?
Answer: The value was -107.3%.

Question: For CC1(C)Cc2nc(C(C)(C)C)ncc2C(NC(=O)C2(N)CC2)C1 (stereo not drawn), which “Percent Effect” value is on record?
Answer: Its value is 76.58%.

Question: For CCCS(=O)(=O)N1CCOC2(CCCN(c3ccc(C)nn3)C2)C1 (stereo not drawn), which “Percent Effect” value is on record?
Answer: The value was 6.152%.

Question: For CN1CCC(CNC(=O)NCc2ccc(N(C)C)cc2)CC1, which “Percent Effect” value is on record?
Answer: The value was -5.904%.

Question: How did the “Percent Effect” value turn out when CNC(=O)c1ccc(CN(C)c2ccc(C(F)(F)F)cn2)cc1 was run?
Answer: The value was 22.77%.

Question: How did the “Percent Effect” value turn out when O=c1n(CC2COCCO2)nc(CC2CCNCC2)n1-c1ccccc1 (stereo not drawn) was run?
Answer: Its value is 28.69%.

Question: Cc1csc(CNC(=O)NC(C)c2ccc3c(c2)CCC(=O)N3)n1 (stereo not drawn) was tested. Which “Percent Effect” value did it give?
Answer: Its value is 108.8%.

Question: c1ccc(N2CCC(NCc3cccc4cn[nH]c34)C2)cc1 (stereo not drawn) was tested. Which “Percent Effect” value did it give?
Answer: Its value is 2.833%.

Question: For COc1ccc(C(C)N2CCC(C(=O)NC3CC3)CC2)cc1Cl (stereo not drawn), which “Percent Effect” value is on record?
Answer: The value was 5.354%.

Question: With O=S(=O)(Nc1cnc(N2CCOCC2)nc1)c1ccc(Cl)cc1 as the compound, how does the “Percent Effect” value read?
Answer: Its value is -1.506%.

Question: For Cc1ccc(CN(C)C(=O)CN2CCCC2Cn2cncn2)cc1 (stereo not drawn), which “Percent Effect” value is on record?
Answer: The value was -14.18%.

Question: Which “Percent Effect” value does the source give for Cc1c(C)n(CC(O)CN2CCN(CCO)CC2)c2c(Cl)cccc12.Cl (stereo not drawn) here?
Answer: Its value is 3.197%.

Question: With Cc1cc(-c2cnc(NC3CCCC3)nc2-c2ccoc2C)on1 as the compound, how does the “Percent Effect” value read?
Answer: The value was -4.074%.

Question: Cn1cc(NC(=O)Cc2cccs2)c(=O)n(C)c1=O was tested. Which “Percent Effect” value did it give?
Answer: Its value is -7.177%.

Question: Which “Percent Effect” value does the source give for CC1CCCN1Cc1cccc(C(=O)Nc2ccc3c(c2)CCC3=O)c1 (stereo not drawn) here?
Answer: Its value is 51.3%.

Question: How did the “Percent Effect” value turn out when CCS(=O)(=O)c1ccc(CNc2c(Cl)cccc2C#N)cc1 was run?
Answer: The value was -6.207%.

Question: With COc1cc(OC)cc(-c2noc(CN)n2)c1 as the compound, how does the “Percent Effect” value read?
Answer: The value was -5.186%.

Question: How did the “Percent Effect” value turn out when CN(C(=O)c1ccc(C#N)cc1)C1CCN(c2ccccn2)CC1 was run?
Answer: Its value is 4.986%.

Question: For Cc1ccc(OC2(C(=O)O)CCN(C(=O)c3cc(C)oc3C)CC2)cn1, which “Percent Effect” value is on record?
Answer: The value was -11.44%.

Question: CN(C)C(=O)COCC1CN(C2CCC2)Cc2ncn(C)c21.O=C(O)C(F)(F)F.O=C(O)C(F)(F)F (stereo not drawn) was tested. Which “Percent Effect” value did it give?
Answer: The value was 85.57%.

Question: With Cn1nnnc1SCCNC(=O)c1cccc2ccnn12 as the compound, how does the “Percent Effect” value read?
Answer: Its value is 0.6807%.

Question: For Cc1ccc(N2C[C@H](C(=O)N3CCOCC3)[C@@H]3CCO[C@@H]3C2)nn1, which “Percent Effect” value is on record?
Answer: Its value is -2.103%.

Question: How did the “Percent Effect” value turn out when COc1cccn(CC(=O)N(C)Cc2ccoc2)c1=O was run?
Answer: Its value is -6.863%.

Question: For O=C(NCc1ccc(Cl)s1)c1ccc(N2CCOC2=O)cc1, which “Percent Effect” value is on record?
Answer: Its value is -4.831%.

Question: With CC(=O)N1CCCc2ccc(S(=O)(=O)N3CCCCC3C)cc21 (stereo not drawn) as the compound, how does the “Percent Effect” value read?
Answer: Its value is -24.19%.

Question: O=C(Nc1cnn(CCN2CCOCC2)c1)c1cc(F)ccc1F was tested. Which “Percent Effect” value did it give?
Answer: The value was -10.74%.

Question: For Cc1cccc(CN2CCN(c3ncnc4[nH]cnc34)CC2CCO)n1 (stereo not drawn), which “Percent Effect” value is on record?
Answer: Its value is 8.055%.

Question: With Cc1noc(C)c1CN(C)Cc1csc(-c2ccc(F)cc2)n1 as the compound, how does the “Percent Effect” value read?
Answer: The value was 17.5%.

Question: How did the “Percent Effect” value turn out when CCC(=O)N1CCCC1c1nccnc1Nc1nc(C)cc(C)n1 (stereo not drawn) was run?
Answer: The value was 4.912%.

Question: For Cn1cc(CN2CCC(CCC(=O)NCc3ccc(F)cc3)CC2)cn1, which “Percent Effect” value is on record?
Answer: The value was -6.777%.

Question: Which “Percent Effect” value does the source give for CC(C)c1nccn1CCC(=O)N1CCCCC1c1ccn[nH]1 (stereo not drawn) here?
Answer: The value was 89.39%.

Question: Which “Percent Effect” value does the source give for COc1ccc(-c2c(C(C)C)nn3c(=N)c(C#N)n[nH]c23)cc1 here?
Answer: The value was 89.55%.

Question: c1ccc2c(Cc3nnc([C@H]4CCN(CC5CC5)C4)o3)c[nH]c2c1 was tested. Which “Percent Effect” value did it give?
Answer: Its value is -3.432%.

Question: CC(=O)N1CCCN(C(=O)c2cnn(-c3ccccc3Cl)c2)CC1 was tested. Which “Percent Effect” value did it give?
Answer: Its value is 140%.

Question: CN(C)C(=O)C1CCC2(CCN(Cc3cnn(C)c3)CC2)C1.O=C(O)C(F)(F)F (stereo not drawn) was tested. Which “Percent Effect” value did it give?
Answer: The value was -4.25%.

Question: For CCC(C)NC(=O)Cn1c(Nc2cc(C)cc(C)c2)nc(C)cc1=O (stereo not drawn), which “Percent Effect” value is on record?
Answer: The value was 130.9%.

Question: For CCCOc1ccc(CN)c(OC(F)F)c1, which “Percent Effect” value is on record?
Answer: The value was 2.024%.

Question: Which “Percent Effect” value does the source give for CC(c1ccc(C(F)(F)F)cc1)N1CCN(CCS(C)(=O)=O)CC1 (stereo not drawn) here?
Answer: Its value is -14.82%.

Question: O=C(NCCc1nc2ccccc2s1)c1coc(CN2CCOCC2)c1 was tested. Which “Percent Effect” value did it give?
Answer: Its value is -17.38%.

Question: Cc1cc(C(=O)N2CC[C@H]3[C@H](C[C@@H](CN4CCCC4)N3C)C2)c(C)o1.O=C(O)C(F)(F)F.O=C(O)C(F)(F)F was tested. Which “Percent Effect” value did it give?
Answer: The value was 132.6%.

Question: With COCCCNS(=O)(=O)c1cc(Br)sc1C as the compound, how does the “Percent Effect” value read?
Answer: The value was 2.901%.

Question: With CC(=O)N1CCc2ccc(NC(=O)c3cn(C)nn3)cc2C1 as the compound, how does the “Percent Effect” value read?
Answer: The value was 105.1%.

Question: For Cc1nnc([C@]23COC[C@H]2CN(Cc2nccs2)C3)o1.O=C(O)C(F)(F)F, which “Percent Effect” value is on record?
Answer: Its value is -6.391%.

Question: For COc1ccc(CNCCc2ccn(-c3ccccc3)n2)cc1O, which “Percent Effect” value is on record?
Answer: Its value is 7.82%.

Question: How did the “Percent Effect” value turn out when Cc1cnn(Cc2cc(F)ccc2F)c1NC(=O)NC1CC1 was run?
Answer: Its value is -2.224%.

Question: With O=C(O)C(F)(F)F.O=C(c1ccccc1)N1CCC2(CCCN2c2ncccn2)CC1 as the compound, how does the “Percent Effect” value read?
Answer: The value was 93.81%.

Question: With CN1CCN(Cc2nc3ccccc3[nH]2)[C@H]2CS(=O)(=O)C[C@H]21 as the compound, how does the “Percent Effect” value read?
Answer: Its value is -11.18%.

Question: With O=C(NC1CCC1)[C@@H]1CCO[C@@H]2CCN(C3CCCC3)C[C@H]21.O=C(O)C(F)(F)F as the compound, how does the “Percent Effect” value read?
Answer: The value was -6.007%.

Question: How did the “Percent Effect” value turn out when Cc1cc(Cc2cccc(C(F)(F)F)c2)cc(C2CCCNC2)n1 (stereo not drawn) was run?
Answer: The value was 97.1%.

Question: Cc1nc(CN2CCCN(C(=O)CCc3ccco3)CC2)cs1 was tested. Which “Percent Effect” value did it give?
Answer: Its value is 136.5%.

Question: For O=C1CC(N(C(=O)c2ccc3[nH]c4c(c3c2)CCCC4)C2CC2)C(=O)N1 (stereo not drawn), which “Percent Effect” value is on record?
Answer: Its value is 7.465%.

Question: For COc1ccc(C(=O)N(C)Cc2nnc3ccccn23)c(OC)c1OC, which “Percent Effect” value is on record?
Answer: Its value is 155.5%.

Question: For CCSCCNC(=O)C(c1cccc(C)c1)N(C)C (stereo not drawn), which “Percent Effect” value is on record?
Answer: The value was -29.39%.

Question: With CN1C(=O)[C@H]2CC[C@@H]1CN(C(=O)Nc1ccccc1C(F)(F)F)C2 as the compound, how does the “Percent Effect” value read?
Answer: Its value is -23.74%.

Question: Which “Percent Effect” value does the source give for COCCN(C)C[C@@H]1CN(C(=O)c2ccc(=O)n(C)c2)C[C@@H]1CO here?
Answer: Its value is 59.39%.

Question: Which “Percent Effect” value does the source give for CCc1noc(C2CCCCN2C(=O)c2ccccc2)n1 (stereo not drawn) here?
Answer: The value was 1.293%.

Question: CCOc1ccc(-c2cc(=O)n3c(n2)CCCCC3)cc1 was tested. Which “Percent Effect” value did it give?
Answer: The value was 126.5%.

Question: How did the “Percent Effect” value turn out when CCC(CC)C(O)CNC(=O)Nc1cccc(-c2nccn2C)c1 (stereo not drawn) was run?
Answer: The value was 17.02%.

Question: For O=C(CCn1cccn1)NCCOc1ncc(Cl)cc1Cl, which “Percent Effect” value is on record?
Answer: Its value is 81.6%.

Question: For CN(C)CC1CN(Cc2cccc(C(=O)N(C)C)c2)CCO1 (stereo not drawn), which “Percent Effect” value is on record?
Answer: Its value is 13.75%.

Question: For CN1C(=O)C2(CCN(C(=O)c3cccnc3)CC2)c2cccc(F)c21, which “Percent Effect” value is on record?
Answer: The value was 5.447%.

Question: How did the “Percent Effect” value turn out when OC(CN1CCN(CC2CCCCC2)CC1)c1ccccc1 (stereo not drawn) was run?
Answer: The value was 21.16%.

Question: COc1cccc(-c2cnc3n2CCC32CCN(S(C)(=O)=O)CC2)c1 was tested. Which “Percent Effect” value did it give?
Answer: The value was -9.63%.
